Results on 17 molecules are retold here after PubChem BioAssay AID1745853 (National Center for Advancing Translational Sciences (NCATS), 2022).

Assay in all cases: Primary Screen for Target Class Profiling of Small Molecule Inhibitors of Methyltransferases
In test [1] the target is Catechol O-methyltransferase (Homo sapiens) (UniProt P21964). The conditions noted are these: purified enzyme, MTase-Glo SAH luminescence; activity change, negative = inhibition: at 40 µM, stronger effect = lower value; outcome: 40 uM. From the text:
(§1) PI: Matthew D. Hall Ph.D. and Quinlin M. Hanson Ph.D.
(§2) National Center for Advancing Translational Sciences (NCATS)
(§3) National Institute of Health (NIH), Rockville, MD
(§4) Target class profiling (TCP) is a chemical biology approach amenable to investigating understudied biological targets. TCP is achieved by developing a generalizable assay platform and applying it to screen a curated set of compound libraries against representative members of a target class. Small molecule methyltransferases (SMMTase) are a subclass of methyltransferase that act on metabolites to modulate signaling pathways, metabolize xenobiotics, or balance the available methyl pool. We screened four curated libraries totaling 27,574 unique compounds against the SMMTases nicotinamide N-methyltransferase (NNMT), phenylethanolamine N-methyltransferase (PNMT), histamine N-methyltransferase (HNMT), glycine N-methyltransferase (GNMT), catechol O-methyltransferase (COMT), and guanidinoacetate N-methyltransferase (GAMT). The data generated by this TCP can be leveraged for informed tool molecule development. For example, in the associated publication we identified a chemotype of HNMT-selective inhibitors. Additionally, we identified a putative SMMTase-selective inhibitor with potential as a tool molecule for studying broader methyltransferase biology.
(§5) High-through put screening assays were developed at the National Center for Advancing Translational Science (NCATS) for the enzymes NNMT, PNMT, HNMT, GNMT, COMT, and GAMT. Enzymatic activity was measured as a function of SAM cofactor conversion using the MTase Glo kit (Promega) for all enzymes. All assays were performed in 1536-well format with substrates and SAM concentrations at KM values. Enzyme concentration and assay timing were optimized for 10-20% SAM conversion. Initial screening of 27,574 compounds was done as single-point assays using the highest compound concentration (40 uM). […] These compounds were replated in 11-point dose response and assayed against NNMT, PNMT, HNMT, GNMT, COMT, GAMT, and a counter-assay. The IC50 and efficacy (maximal response) values were determined for each dose-response curve. These values are also accounted for in the area under the curve (AUC) values.
(§6) PROTOCOL TABLE (as described by Inglese J, Shamu CE and Guy RK. 2007)
(§7) SEQUENCE No. (e.g., 1, 2, 3, etc.); […] (e.g., Cells, Incubation, Reagent, etc.); VALUE; DESCRIPTION.
(§8) 1; Reagent; 2 uL; SMMTase Enzyme (2x) in reaction buffer, columns 1- 48.
(§9) 2; Reagent; 1 uL; SAM (4x) in reaction buffer, columns 1-48.
(§10) 3; Controls; 23 nL; DMSO in column 4; sinefungin in DMSO (0 uM - 40 uM) in 7-point 1:2 dilution series (n = 2) in column 2.
(§11) 4; Compounds; 23 nL; Columns 5-48.
(§12) 5; Reagent; 1 uL; Substrate (4x) in reaction buffer, columns 2-48.
(§13) 6; Time; 20-30 min; Incubation.
(§14) 7; Reagent; 1 uL; MTase-Glo reagent (5X), columns 1-48.
(§15) 8; Time; 30 min; Incubation.
(§16) 9; Reagent; 5 uL; MTase-Glo Detection reagent, columns 1-48.
(§17) 10; Time; 30 min; Incubation, luminescence evolution.
(§18) 11; Detection; Luminescence; ViewLux uHTS Microplate Imager (PerkinElmer).
(§19) NOTES (numbers refer to Sequence numbers above)
(§20) 1, 2, 5. White Medium Binding Greiner 1536-well plates (Cat #789175-F, Greiner Bio-One, Monroe, NC); Reaction buffer: 50 mM Tris, pH 8.0, 3 mM MgCl2, 1 mM EDTA, 50 mM NaCl, 1 mM DTT, and 0.1 mg/mL BSA. Evaporation was prevented by covering assay plates with metal lids containing holes to allow gas diffusion.
(§21) 1. Six SMMTase were profiled: HNMT, GNMT, PNMT, COMT, NNMT, GAMT
(§22) 5. The corresponding substrate was used for each enzyme: HNMT - 5.3 uM Histamine; GNMT - >500 uM Glycine; PNMT - 16.2 uM Norephinephrine; COMT - 13.7 uM Norephinephrine; NNMT - 3.8 uM Nicotinamide; GAMT - 2.5 uM Guanidinoacetate.6, 8, 10. Room temperature
(§23) 6. Final reaction conditions: 10 nM COMT, 5 uM SAM, 15 uM norepinephrine, 50 mM Tris, pH 8.0, 3 mM MgCl2, 1 mM EDTA, 50 mM NaCl, 1 mM DTT, and 0.1 mg/mL BSA; refer to tables 2 and S1 for specific timing.
8. […]

The target of test [2] is Glycine N-methyltransferase (Homo sapiens) (UniProt Q14749). The conditions noted are these: purified enzyme, MTase-Glo SAH luminescence; measured here: GNMT inhibition; at 40 µM; stronger effect = lower value.
Description: as §1, §2, §3, §4, §5, §6, §7, §8, §9, §10, §11, §12, §13, §14, §15, §16, §17, §18, §19, §20, §21, §22, §23
8. […]

In test [3] the target is Guanidinoacetate N-methyltransferase (Homo sapiens) (UniProt Q14353). The conditions noted are these: purified enzyme, MTase-Glo SAH luminescence; measured here: GAMT inhibition; at 40 µM; stronger effect = lower value.
Description: as §1, §2, §3, §4, §5, §6, §7, §8, §9, §10, §11, §12, §13, §14, §15, §16, §17, §18, §19, §20, §21, §22, §23
8. […]

Test [4] deals with Histamine N-methyltransferase (Homo sapiens) (UniProt P50135). Conditions: purified enzyme, MTase-Glo SAH luminescence; measured here: HNMT inhibition; at 40 µM; stronger effect = lower value.
Description: as §1, §2, §3, §4, §5, §6, §7, §8, §9, §10, §11, §12, §13, §14, §15, §16, §17, §18, §19, §20, §21, §22, §23
8. […]

For test [5], the target named is Nicotinamide N-methyltransferase (Homo sapiens) (UniProt P40261). The conditions noted are these: purified enzyme, MTase-Glo SAH luminescence; measured here: NNMT inhibition; at 40 µM; stronger effect = lower value.
Description: as §1, §2, §3, §4, §5, §6, §7, §8, §9, §10, §11, §12, §13, §14, §15, §16, §17, §18, §19, §20, §21, §22, §23
8. […]

Test [6] deals with Phenylethanolamine N-methyltransferase (Homo sapiens) (UniProt P11086). The conditions noted are these: purified enzyme, MTase-Glo SAH luminescence; measured here: PNMT inhibition; at 40 µM; stronger effect = lower value.
Description: as §1, §2, §3, §4, §5, §6, §7, §8, §9, §10, §11, §12, §13, §14, §15, §16, §17, §18, §19, §20, §21, §22, §23
8. […]

Among all 25,000 compounds or so, about 970 (3.9%) were called active. Inconclusive results (about 8%) are left out. The sample holds actives, similar compounds and a random draw of the others, so the mix is not that of the screen. No rule for the calls is given here.
% is scaled to controls: 0 for no effect and ±100 for the full control effect.

Chain of Nicotinamide N-methyltransferase (Homo sapiens) (P40261 whole entry, looked up): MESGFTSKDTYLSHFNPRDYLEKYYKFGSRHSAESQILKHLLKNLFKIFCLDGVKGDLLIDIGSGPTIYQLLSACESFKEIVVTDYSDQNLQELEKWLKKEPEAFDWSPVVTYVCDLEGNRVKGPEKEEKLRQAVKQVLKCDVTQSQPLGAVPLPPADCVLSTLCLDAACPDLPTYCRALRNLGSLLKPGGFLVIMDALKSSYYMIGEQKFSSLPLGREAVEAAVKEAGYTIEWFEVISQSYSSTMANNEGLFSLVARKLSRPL
Chain of Catechol O-methyltransferase (Homo sapiens) (P21964 whole entry, looked up): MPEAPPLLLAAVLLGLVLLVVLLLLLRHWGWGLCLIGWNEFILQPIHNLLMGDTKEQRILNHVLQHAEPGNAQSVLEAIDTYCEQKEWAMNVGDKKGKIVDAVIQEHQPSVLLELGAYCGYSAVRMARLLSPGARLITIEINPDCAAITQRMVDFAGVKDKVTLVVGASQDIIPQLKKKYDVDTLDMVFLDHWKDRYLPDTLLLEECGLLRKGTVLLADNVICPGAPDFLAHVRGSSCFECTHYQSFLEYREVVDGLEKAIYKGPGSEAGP
Chain of Phenylethanolamine N-methyltransferase (Homo sapiens) (P11086 whole entry, looked up): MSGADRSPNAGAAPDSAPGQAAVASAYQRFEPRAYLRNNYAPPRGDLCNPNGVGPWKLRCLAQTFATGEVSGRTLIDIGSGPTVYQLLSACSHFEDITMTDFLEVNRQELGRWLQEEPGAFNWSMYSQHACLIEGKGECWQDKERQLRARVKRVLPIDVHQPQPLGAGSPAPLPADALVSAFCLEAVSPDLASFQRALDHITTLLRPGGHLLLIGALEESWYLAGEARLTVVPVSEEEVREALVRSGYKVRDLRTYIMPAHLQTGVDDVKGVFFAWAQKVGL
Chain of Histamine N-methyltransferase (Homo sapiens) (P50135 whole entry, looked up): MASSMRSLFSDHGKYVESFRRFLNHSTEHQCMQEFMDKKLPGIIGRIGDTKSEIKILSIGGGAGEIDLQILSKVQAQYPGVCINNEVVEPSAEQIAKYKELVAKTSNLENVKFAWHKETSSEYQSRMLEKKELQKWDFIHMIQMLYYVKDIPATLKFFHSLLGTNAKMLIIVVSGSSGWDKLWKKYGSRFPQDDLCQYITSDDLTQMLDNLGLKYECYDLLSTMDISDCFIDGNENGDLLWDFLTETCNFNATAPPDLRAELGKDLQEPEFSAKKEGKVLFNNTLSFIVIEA
Chain of Glycine N-methyltransferase (Homo sapiens) (Q14749 whole entry, looked up): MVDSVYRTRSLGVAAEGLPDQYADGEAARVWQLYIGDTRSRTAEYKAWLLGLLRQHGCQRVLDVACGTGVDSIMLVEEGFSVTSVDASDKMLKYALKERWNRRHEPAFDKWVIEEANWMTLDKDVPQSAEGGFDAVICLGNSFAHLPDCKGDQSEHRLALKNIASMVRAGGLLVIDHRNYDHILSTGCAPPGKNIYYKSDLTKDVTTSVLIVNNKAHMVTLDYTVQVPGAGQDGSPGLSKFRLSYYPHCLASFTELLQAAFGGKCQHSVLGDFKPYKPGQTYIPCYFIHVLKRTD

As to `COc1ccc(CCN2C(=O)c3ccc(-c4ccco4)n3CC2(C)C(=O)NCc2ccc(Cl)cc2)cc1OC` (configuration not stated), the activity change, negative = inhibition in test [1] is 0.852% (inactive); in test [2], -6.96%; in test [3], 1.72%; in test [4], 2.32%; in test [5], -28.2%; in test [6], -1.05%.
With `COc1cc(C)c(C(=O)Oc2cc(C)c(C(=O)Oc3cc(C)c(C(=O)NC(C)C(=O)O)c(O)c3)c(O[C@@H]3O[C@H](CO)[C@@H](O)[C@H](O)[C@H]3OC(C)=O)c2)c(OC)c1` (some centres not stated), the activity change, negative = inhibition in test [1] is -0.843% (inactive); in test [2], -0.029%; in test [3] it was 0.21%; in test [4], 6.89%; in test [5], -10.4%; in test [6], -0.399%.
With `CCNc1ccnc(N2C[C@H]3CN(C(=O)N(C)C)C[C@@]3(C(=O)O)C2)n1`, the activity change, negative = inhibition in test [1] was 1.84% (inactive); in test [2], 0.021%; in test [3], 1.18%; in test [4], 0.65%; in test [5], 1.12%; in test [6], -1%.
For `CC(C)CNc1ccnc(NCc2csc(-c3ccccc3)n2)n1`, the activity change, negative = inhibition was -4.4% (active) in test [1]; -6.48% in test [2]; 6.91% in test [3]; -83.3% in test [4]; -36.8% in test [5]; -16.1% in test [6].
Turning to `Cc1nonc1OCCn1ccnc1-c1cn(C2CCNCC2)nn1`, the activity change, negative = inhibition was 0.411% (inactive) in test [1]; -2.5% in test [2]; -0.534% in test [3]; -2.48% in test [4]; -2.16% in test [5]; -1.03% in test [6].
For the molecule `CC(C)NC(=O)c1ccccc1OCC1CCCN(Cc2cccnc2)C1` (configuration not stated), the activity change, negative = inhibition in test [1] was -0.392% (inactive); in test [2], -1.68%; in test [3], -10.2%; in test [4] it was -2.4%; in test [5], -8.48%; in test [6], -0.898%.
In the case of `CN(CCc1ccccn1)c1ncccc1CNC(=O)C1CCc2ccccc21` (configuration not stated), the activity change, negative = inhibition in test [1] is -4.9% (inactive); in test [2], -5.71%; in test [3], -6.23%; in test [4], -3.62%; in test [5], -10.6%; in test [6], -5.62%.
As to `NS(=O)(=O)c1ccc(F)c(C(=O)NCc2noc(-c3ccco3)n2)c1`, the activity change, negative = inhibition in test [1] was -11.2% (inactive); in test [2], -7.86%; in test [3], -7.24%; in test [4], -3.67%; in test [5], -12%; in test [6] it was -1.94%.
With `COc1ccc(C2Cn3nnc(-c4noc(C5CCC5)n4)c3CO2)cc1` (configuration not stated), the activity change, negative = inhibition in test [1] was -14.4% (inactive); in test [2], -9.87%; in test [3] it was -9.12%; in test [4] it was -7.42%; in test [5], -17.1%; in test [6], -12.5%.
Regarding `Cn1nccc1C(=O)NC1CCCN(c2cc(N3CCCC3)ncn2)C1` (configuration not stated), the activity change, negative = inhibition is -8.51% (inactive) in test [1]; -8.51% in test [2]; -10.5% in test [3]; -21.6% in test [4]; -17.7% in test [5]; -11.9% in test [6].
On to `CCOC(=O)c1cc2n(n1)CC(C)(C(=O)NCc1ccccc1)N(CCCc1ccccc1)C2=O` (configuration not stated), for which the activity change, negative = inhibition in test [1] was -0.428% (inactive); in test [2], 1.98%; in test [3] it was 0%; in test [4], 4.53%; in test [5] it was -4.41%; in test [6], 0.451%.
In the case of `CC1(C(=O)NC2CCCCC2)Cn2c(ccc2-c2ccccc2)C(=O)N1CCC1=CCCCC1` (configuration not stated), the activity change, negative = inhibition in test [1] is 6.36% (inactive); in test [2], 9.19%; in test [3], 0.753%; in test [4], 8.84%; in test [5] it was 8.48%; in test [6], 6.08%.
On to `Cc1cnc(-c2ccncc2)n1CCN`, for which the activity change, negative = inhibition was -5.2% (inactive) in test [1]; -4.08% in test [2]; -7.5% in test [3]; -1.23% in test [4]; -6.93% in test [5]; -8.39% in test [6].
`COCCN1CC2(CCC1=O)CCN(C(=O)[C@@H]1C[C@@H](O)CN1)CC2`: the activity change, negative = inhibition in test [1] was 4.29% (inactive); in test [2], -0.827%; in test [3] it was -1.32%; in test [4], 1.21%; in test [5] it was 0.29%; in test [6], -19.8%.
For `CCCn1c(=O)c2ccc(C(=O)NC(C)C)cc2n2c(=O)n(CC(=O)NCc3ccccc3Cl)nc12`, the activity change, negative = inhibition in test [1] was 4.33% (inactive); in test [2] it was 2.57%; in test [3] it was 1.92%; in test [4], 6.44%; in test [5], 8%; in test [6], 4.03%.
`C/C=C\NC(=O)C1NC(=O)C(CC(N)=O)NC(=O)C(NC(=O)C(=O)C(C)CC)Cc2ccc(O)c(c2)-c2cccc3c2NC(=O)C3(O)C1O` (configuration not stated): the activity change, negative = inhibition was -7.46% (inactive) in test [1]; -2.05% in test [2]; -15.1% in test [3]; -0.643% in test [4]; -26.2% in test [5]; -2.58% in test [6].
For the molecule `COc1cc(NC(=O)CSc2nnc3n(CC(C)C)c(=O)c4ccccc4n23)cc(OC)c1`, the activity change, negative = inhibition in test [1] is 1.19% (inactive); in test [2], 0.652%; in test [3] it was 4.16%; in test [4], 4.88%; in test [5], 0.518%; in test [6], 1.8%.
